ABHD5 PLIN5 PPI – ABHD5-PLIN5 interaction inhibitors, primary screen, cell lysate, split luciferase complementation, luminescence; AID 602281, 2012; Split G. princeps luciferase complementation, 4 h; inhibition, % at 4 µM; 0.78% of 360,000 active;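 active means inhibition above the mean inhibition across every tested compound plus 3 SD, cut at about 22% in these data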;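 further: 0% = DMSO only wells and the 100% control is not disclosed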
Target sequence (Q00G26 whole entry, looked up): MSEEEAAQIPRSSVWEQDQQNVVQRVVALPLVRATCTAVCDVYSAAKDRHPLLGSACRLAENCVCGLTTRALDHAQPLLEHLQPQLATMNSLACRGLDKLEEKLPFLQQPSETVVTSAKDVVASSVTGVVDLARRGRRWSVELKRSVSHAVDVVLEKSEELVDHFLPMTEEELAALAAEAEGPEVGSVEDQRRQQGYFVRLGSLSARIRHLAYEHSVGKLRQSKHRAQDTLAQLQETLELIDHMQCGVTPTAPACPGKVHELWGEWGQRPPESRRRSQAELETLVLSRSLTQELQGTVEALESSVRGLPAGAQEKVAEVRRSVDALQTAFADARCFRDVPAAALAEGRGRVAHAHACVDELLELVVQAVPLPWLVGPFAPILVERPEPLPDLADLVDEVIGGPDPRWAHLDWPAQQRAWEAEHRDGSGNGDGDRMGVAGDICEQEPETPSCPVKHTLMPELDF
Target sequence (Q8WTS1 whole entry, looked up): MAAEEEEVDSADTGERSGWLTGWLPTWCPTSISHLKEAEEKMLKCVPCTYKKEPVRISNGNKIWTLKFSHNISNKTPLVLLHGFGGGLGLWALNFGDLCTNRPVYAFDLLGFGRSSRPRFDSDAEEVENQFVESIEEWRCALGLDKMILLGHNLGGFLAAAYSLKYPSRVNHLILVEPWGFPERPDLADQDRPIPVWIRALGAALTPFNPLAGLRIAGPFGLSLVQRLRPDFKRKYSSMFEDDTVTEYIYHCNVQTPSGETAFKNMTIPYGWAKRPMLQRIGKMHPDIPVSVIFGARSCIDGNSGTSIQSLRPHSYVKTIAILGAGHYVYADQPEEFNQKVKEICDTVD
rCAG RNA binder – binders of r(CAG) RNA repeats, primary screen, biochemical, fluorescence | r(CAG) RNA repeat, TO-PRO-1 dye displacement fluorescence | inhibition, % at 3 µM | 1.3% of 370,000 active | AID 651821, 2012;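 active means inhibition above the plate cutoff, the mean of all test compounds on that plate plus 3 SD, cut at about 35% in these data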;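 further: 0% = DMSO alone and 100% = 100 µM mitoxantrone as full dye displacement; higher means more dye released from RNA so lower well fluorescence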
MBD2 inh – inhibitors of MBD2 binding to methylated DNA, primary screen, biochemical, TR-FRET, DNA-binding domain, human; Methyl-CpG-binding domain protein 2 (Homo sapiens), Q9UBB5; MBD2 binding to methylated oligonucleotide; inhibition, % at 4.4 µM; 0.31% of 370,000 active; AID 686964, 2013; in the data active means inhibition above about 13%
LEDGF integ inh – blockers of LEDGF/p75-dependent integrase strand transfer – biochemical, TR-FRET, high throughput, primary screen | HIV-1 integrase (with human LEDGF/p75) | TR-FRET IN-LEDGF/p75 DNA integration, Eu/Cy5 | inhibition, % at 3.7 µM | 0.64% of 370,000 active | AID 743269, 2014;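 active means inhibition above the screen-wide mean plus 3 SD, cut at about 13% in these data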;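 further: signal is the Cy5 over europium emission ratio at 671 and 618 nm; 0% = plate median of compound wells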
UHRF1 binding – UHRF1 methylated DNA binding inhibitors, primary screen, counter-screen for MBD2 inhibitor project, biochemical, TR-FRET, human UHRF1, single concentration. UHRF1 binding to methylated oligo. inhibition, % at 4.4 µM. 0.75% of 370,000 active; in the data active means inhibition above about 21%;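 further: UHRF1 SRA domain binding a hemimethylated CpG hairpin DNA probe; 0% = median of test compound wells and 100% = reference inhibitor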
PRMT1 inh – PRMT1 methyltransferase inhibitors, primary screen, biochemical, fluorescence polarization; recombinant PRMT1, activity-based probe fluorescence polarization; inhibition, % at 2.79 µM; 1.3% of 370,000 active;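 active means inhibition above about 21% made by adding two undisclosed values, limit read from the data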
rCAG binder conf – small molecules binding CAG repeat RNA – biochemical, fluorescence, confirmation. shares compounds with rCAG RNA binder. r(CAG) RNA repeat, TO-PRO-1 dye displacement fluorescence. inhibition, % at 3 µM. 70% of 4,300 active;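 active means inhibition above a per-plate cutoff, the mean inhibition of sample wells plus 3 SD, cut at about 35% in these data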;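 further: loss of TO-PRO-1 fluorescence as compound displaces dye from 1x1 AA loop RNA; 0% = DMSO only wells and 100% = 100 µM mitoxantrone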
dCAG dye counter – displacement of TO-PRO-1 from CAG DNA duplex, counter-screen for rCAG RNA repeat binder project, biochemical, fluorescence, TO-PRO-1 dye, d(CAG) DNA oligo; shares compounds with rCAG RNA binder; d(CAG) DNA oligo TO-PRO-1 dye displacement; inhibition, % at 3 µM; 94% of 4,300 active; AID 652068, 2013;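 active means inhibition above its plate's cutoff, the mean test-well inhibition plus 3 SD, cut at about 4.8% in these data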;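 further: 0% = DNA dye mix with DMSO and 100% = 100 µM mitoxantrone; hits displace the dye from DNA and so lower well fluorescence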
DNA CAG DR – inhibitors of DNA CAG/GTC TO-PRO-1 complex, dose response, counter-screen for rCAG RNA repeat binder project, biochemical, fluorescence, TO-PRO-1 dye; shares compounds with rCAG RNA binder; DNA CAG/GTC duplex TO-PRO-1 dye displacement fluorescence; IC50, µM; 20% of 250 active; AID 686960, 2013; in the data active means IC50 below about 10 µM
* marks the source's active call; other numbers are inactive results; i = inactive; . = no result shown. In the library only some 4.1% were active in any assay of this set; here they are far more common.

SMILES	ABHD5 PLIN5 PPI	rCAG RNA binder	MBD2 inh	LEDGF integ inh	UHRF1 binding	PRMT1 inh	rCAG binder conf	dCAG dye counter	others
O=C(NCC1CCCO1)c1nn2c(C(F)(F)F)cc(-c3cccs3)nc2c1Br (configuration not stated)	-8	2	-1	3	-2	-4	.	.
COc1ccc(C(=O)c2[nH]c(N)c(C(=O)c3ccccc3)c2-c2ccc(OC)c(OC)c2)cc1	.	.	4	-4	0	1	.	.
O=C(CSc1nnc(SCc2cccc3ccccc23)s1)Nc1ccc(C(=O)O)cc1	-9	67*	1	6	19	0	68*	30*
COc1ccc(-n2c(O)c(/C=N/NS(=O)(=O)c3cc(C)ccc3C)c3ccccc3c2=O)cc1OC	-2	49*	-6	0	-6	-7	73*	33*
CC(=O)N1CCN(c2ccc(NCc3ccc4c(c3)OCO4)cc2)CC1	-8	1	-6	13	-3	7	.	.
COc1cccc(CN(C)[C@H]2C[C@H]3c4[nH]c5ccccc5c4CCN3C[C@H]2[C@H](C)O)c1OC	.	2	-3	-3	1	0	.	.
CCCc1cc(=O)[nH]c(SCC(=O)Nc2cc(S(=O)(=O)N(CC)c3ccccc3)ccc2Cl)n1	-9	60*	0	-1	0	5	56*	20*
CCCc1cc(C(=O)Nc2cccc(-c3nn[nH]n3)c2)sc1C	-10	40*	0	-2	5	5	35*	8.5*
COc1ccc(/C=C2\SC(=S)N(CCCC(=O)Nc3ccc(C(=O)O)cc3)C2=O)cc1OC	6	64*	1	1	2	3	53*	18*
Cc1cccc2c1N(CCCOc1ccccc1)C(=O)C2=O	12	3	-9	-1	-9	0	.	.
C[C@@H]1C=CCCO[C@]12C(=O)N(CC1CC1)c1ccccc12	.	1	-1	2	-1	1	.	.
Cc1ccc(Sc2c(C)[nH]n(C(C)(C)C)c2=O)cc1	-6	-2	-1	0	-2	1	.	.
O=C(OCc1cn(Cc2ccc(F)c(F)c2)nn1)N1CCOCC1	.	3	-2	1	4	-5	.	.
O=C(Nc1nnc(SCc2ccccc2)s1)c1cccc([N+](=O)[O-])c1	2	36*	6	1	0	2	23	6.0*
O=C(Nc1ccccc1C(=O)O)c1cc(S(=O)(=O)Nc2ccccc2)ccc1Cl	-3	46*	-1	-7	1	1	35*	7.3*
Cc1csc(NC(=O)Nc2cccc(Cl)c2)n1	0	46*	2	-5	0	2	11	16*
Cc1ccc(S(=O)(=O)N2CC3(COC(C)(C)OC3)C[C@H]2CON2C(C)(C)CCCC2(C)C)cc1	.	.	1	-1	3	1	.	.
O=C(N/N=C/c1ccc(N2CCOCC2)cc1)c1ccccc1NS(=O)(=O)c1cccs1	-3	66*	5	-5	9	2	50*	17*
Cc1ccc(-n2nnnc2SCC(=O)NC(C(=O)O)(c2ccccc2)c2ccccc2)cc1C	5	38*	-5	1	-2	0	38*	10*
CN1Cc2nnn(Cc3ccccc3)c2-c2ccccc2S1(=O)=O	.	1	2	-2	0	1	.	.
Cc1ccc(S(=O)(=O)N2[C@@H](c3ccccc3F)C(C(=O)O)=CC[C@H]2c2cccs2)cc1	-2	45*	2	4	-1	-2	46*	12*
O=C(OC12CCCN(C1)/C(=C/c1cccc(Cl)c1)C2)c1ccno1 (configuration not stated)	.	3	1	0	1	-5	.	.
COc1ccc(NC(=O)/C(C#N)=C/c2ccc(-c3ccccc3C(=O)O)o2)cc1	-3	23	-1	2	-5	3	.	.
Cc1ccc(-n2c(O)c(C=Nc3ccccc3-c3n[nH]c(=S)[nH]c3=O)c3ccccc3c2=O)c(C)c1	4	72*	3	2	-3	0	88*	57*
CCCCN1CC(N2CCCC2)CS1(=O)=O (configuration not stated)	.	1	-2	-4	-1	-4	.	.
SMILES	ABHD5 PLIN5 PPI	rCAG RNA binder	MBD2 inh	LEDGF integ inh	UHRF1 binding	PRMT1 inh	rCAG binder conf	dCAG dye counter	others
O=C(NCc1ccccc1)[C@@H]1CCCN1C(=O)[C@H]1CCCN1C(=O)c1ccccc1F	.	1	1	2	0	0	.	.
COc1ccc2nc(N3C(=O)C(O)=C(C(=O)c4ccco4)C3c3ccc(OC)c(OC)c3)sc2c1 (configuration not stated)	-15	56*	5	-2	-1	9	69*	25*	DNA CAG DR=i
O=C(COCc1ccncc1)N1CCN(c2ccc(F)cc2Cl)CC1	.	-1	-1	3	1	2	.	.
Cc1ccc(NS(=O)(=O)c2cc(NC(=O)c3cc(=O)[nH]c(=O)[nH]3)ccc2Cl)c(C)c1	6	54*	-3	1	7	-5	61*	20*
CN[C@H]1C[C@H]2c3[nH]c4c(-c5ccc6c(c5)OCO6)cccc4c3CCN2C(=O)[C@H]1[C@H](C)O	.	1	1	-4	0	0	.	.
CCOc1cc(/C=C2\C(=N)N3N=C(S(=O)(=O)CC)SC3=NC2=O)ccc1OC(=O)c1ccco1	15	42*	3	1	1	4	84*	51*
COC(=O)c1sc(N2C(=O)C(O)=C(C(=O)c3ccc(C)o3)C2c2ccc(OC)c(OC)c2)nc1C (configuration not stated)	-13	37*	-1	-1	0	7	36*	9.9*
